High-throughput results deposited in PubChem BioAssay by National Center for Advancing Translational Sciences (NCATS).
HT1080 IDH1KD tx – kills HT-1080 cells with IDH1 knockdown. HT-1080 IDH1 knockdown viability, ATP luminescence, 48 h. Potency, µM (doses to about 46.1 µM), usual class: cytotoxic. 2% of 360,000 active. AID 686971
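% activity derives from luminescence (CellTiter-Glo), normalised to DMSO and no-cell wells. HT-1080-IDH1KD cells, 750/well, had 48 h compound exposure at 37 °C.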
KB-V1 cytotox – kills drug-selected multidrug resistant KB-V1 cells. 3.4% of 400,000 active. KB-V1 MDR cells viability, CellTiter-Glo, 72 h. Potency, µM (top dose mostly 46.1 µM), most hits filed as cytotoxic; also: nearly all actives have a fitted effect of over 60% in size
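KB-V1, DMEM (no phenol red) + 10% FBS; cpd pin-transferred, titration series; 72 h, 37 degrees C; CellTiter-Glo, luminescence. Data normalized, curve-fit.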
KB-3-1 cytotox – kills parental KB-3-1 adenocarcinoma cells | KB-3-1 viability, CellTiter-Glo ATP luminescence, 72 h | Potency, µM (top dose mostly 46.1 µM), usual class: cytotoxic | 1.4% of 400,000 active; also: nearly all actives have a fitted effect of over 60% in size
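KB-3-1 cells, DMEM (no phenol red) + 10% FBS; compound by pin transfer, 72 h, 37 °C. Readout: CellTiter-Glo luminescence after 10 min. Data normalized, curve-fitted.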
DT40 TDP1 CPT – DT40-hTDP1 cell growth loss with CPT; Potency, µM (doses to about 46.2 µM), actives largely listed as inhibitors; chicken DT40 Tdp1-/-;hTDP1 cells + 20 nM CPT, ATP luminescence, 48 h; 12% of 420,000 active; also: nearly all actives have a fitted effect of over 55% in size
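Chicken DT40 Tdp1-/- cells stably complemented with human TDP1 were seeded at 400 cells/well in medium containing 20 nM camptothecin, exposed to pin-transferred compounds, and grown at 37 °C for at least 48 hr. Viability was read as ATP luminescence.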
DT40 TDP1 no CPT – qHTS for Inhibitors of human tyrosyl-DNA phosphodiesterase 1 (TDP1): qHTS in cells in absence of CPT. DT40 Tdp1-/- hTDP1 cells, no CPT, ATP luminescence, 48 h. Potency, µM (titrated, usually from 46.2 µM), actives largely listed as inhibitors. 15% of 420,000 active; also: nearly all actives have a fitted effect of over 55% in size
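Cells were dispensed at 400 per well, compounds added by pin tool, plates incubated ≥48 hr at 37 °C, then CellTiter-Glo added for 30 min at room temperature before luminescence reading. Line: DT40 Tdp1-/- complemented with hTDP1; camptothecin omitted.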
HT1080NT lethal – kills 2HG-producing HT-1080-NT fibrosarcoma cells; HT-1080-NT fibrosarcoma viability, CellTiter-Glo ATP luminescence, 48 h; AID 686970; 1.6% of 360,000 active; Potency, µM (series often up to 46.1 µM), actives largely listed as cytotoxic;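 also: NT is the 2HG producing partner of a matched IDH1 knockdown line; nearly all actives have a fitted effect of over 55% in size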
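A 48-hour cytotoxicity screen used HT-1080-NT cells plated 2 hours before compound delivery. ATP-based CellTiter-Glo luminescence measured viability, normalized to DMSO and no-cell controls.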
Large screens that a line does not name were inactive. In the library only some 19% were active in any assay of this set; here they are far more common. Calls follow the shape of the dose curve; as a rule, active = well fitted curve in the direction sought with a large enough effect; inconclusive = small, poorly fitted or top-dose-only effect, or another doubt; inactive = no such curve, though single readings can be large; an effect the other way counts as inactive or inconclusive.

CCCCCCCCCCCCCCCC[n+]1ccc(/C=C/c2c(C)[nH]c3ccccc23)cc1	KB-3-1 cytotox 1.3µM, DT40 TDP1 CPT 1µM, DT40 TDP1 no CPT 0.4µM (no result: HT1080 IDH1KD tx, HT1080NT lethal)
Cc1nn(Cc2ccccc2)c(C)c1/C=N/NC(=O)CNc1cccc(C(F)(F)F)c1	KB-3-1 cytotox inconclusive, DT40 TDP1 no CPT inconclusive
COc1ccccc1N1CCN(C(=O)c2cnc(N3CCCCC3)c3ccccc23)CC1	DT40 TDP1 CPT 4.6µM, DT40 TDP1 no CPT 3.7µM (no result: HT1080 IDH1KD tx, KB-V1 cytotox, KB-3-1 cytotox, HT1080NT lethal)
COc1ccc(CCc2ccnc3ccccc23)cc1	HT1080 IDH1KD tx inconclusive, KB-V1 cytotox inconclusive, KB-3-1 cytotox inconclusive, DT40 TDP1 CPT inconclusive, DT40 TDP1 no CPT 20.6µM
CCCCCCOc1ccc(N2C(=O)CC(N(CCc3ccc(S(N)(=O)=O)cc3)C(C)=O)C2=O)cc1 (configuration not stated)	DT40 TDP1 no CPT inconclusive
COc1ccccc1NC(=O)N1CCN(c2cc(-c3ccccc3)nc3ncnn23)CC1	KB-3-1 cytotox inconclusive, DT40 TDP1 CPT 4.6µM, DT40 TDP1 no CPT 4.1µM
CCNC(=O)C1(C)CCN(C(=O)c2cccs2)C1 (configuration not stated)	HT1080NT lethal inconclusive
CCOC(=O)c1c(NC(=O)CN2CCN(C(=O)c3ccco3)CC2)sc(C(N)=O)c1C	DT40 TDP1 no CPT 18.4µM
Cc1cc(-c2nc3cc(F)ccc3s2)ccc1N	KB-V1 cytotox 18µM, KB-3-1 cytotox inconclusive
COc1ccc(C(CNC(=O)c2oc3ccc(C)cc3c2C)N2CCOCC2)cc1 (configuration not stated)	DT40 TDP1 CPT 23µM (no result: HT1080 IDH1KD tx, KB-V1 cytotox, KB-3-1 cytotox, HT1080NT lethal)
Cc1cccc(NC(=O)CSc2nc3ccccc3nc2N2CCCCC2)c1C	DT40 TDP1 CPT 23µM, DT40 TDP1 no CPT 12µM (no result: HT1080 IDH1KD tx, HT1080NT lethal)
C=CCc1ccc(OCC(O)CN2CCN(c3ccccc3OC)CC2)c(OC)c1 (configuration not stated)	none
COc1cc(C(=O)Nc2sc3c(c2C(N)=O)CCC(C)C3)cc(OC)c1OC (configuration not stated)	DT40 TDP1 CPT inconclusive (no result: HT1080 IDH1KD tx, HT1080NT lethal)
CCOc1ccc(NC(=O)COc2ccc(C(=O)NC(C)c3ccc(S(N)(=O)=O)cc3)cc2OC)cc1 (configuration not stated)	KB-3-1 cytotox inconclusive, DT40 TDP1 no CPT inconclusive
COc1ccc(NC(=O)COc2ccc(/C=C/c3cccc[n+]3C)cc2OC)cc1	KB-V1 cytotox inconclusive
CCOC(=O)C1CCCN(C(=O)c2ccc3c(c2)N(Cc2ccccc2)C(=O)c2ccccc2S3=O)C1 (configuration not stated)	KB-V1 cytotox inconclusive, DT40 TDP1 CPT inconclusive, DT40 TDP1 no CPT 18.4µM
CC1(C)C(=O)OC(c2cc(Br)ccc2O)C(C)(C)C1=O (configuration not stated)	KB-V1 cytotox inconclusive, DT40 TDP1 CPT inconclusive, DT40 TDP1 no CPT 21µM, HT1080NT lethal inconclusive
Cc1ccc(NC(=O)C(=O)NCC(c2ccc3c(c2)OCO3)N2CCN(c3ccccc3)CC2)cc1 (configuration not stated)	none (no result: HT1080 IDH1KD tx, HT1080NT lethal)
Cc1ccc(CN(C(=O)COc2ccc([N+](=O)[O-])cc2)C2CCS(=O)(=O)C2)o1 (configuration not stated)	none
O=C(Nc1ccccc1)N(CCc1nc2ccccc2[nH]1)C1CCCC1	KB-V1 cytotox 16µM
CCOc1ccc(-n2c(SCC(=O)Nc3cccc(Cl)c3)nc3c(oc4ccccc43)c2=O)cc1	none (no result: HT1080 IDH1KD tx, HT1080NT lethal)
COc1ccc(C2=Nc3ccccc3N(C(=O)c3ccncc3)C2C(=O)NC(C)(C)C)cc1 (configuration not stated)	none
O=C(Nc1nccs1)[C@@H]1CC=C[C@@H]2CCN(Cc3ccc(Cl)c(Cl)c3)C(=O)[C@@H]21	KB-V1 cytotox inconclusive, DT40 TDP1 CPT inconclusive, DT40 TDP1 no CPT inconclusive (no result: HT1080 IDH1KD tx, HT1080NT lethal)
c1coc(-c2nnc3sc(-c4cccs4)nn23)c1	none
O=C(Nc1nc2ccccc2[nH]1)NC1CCCCC1	DT40 TDP1 CPT inconclusive
Cc1cc(C)nc(NS(=O)(=O)c2ccc(NC(=O)c3ccc(S(=O)(=O)N4CC(C)OC(C)C4)cc3)cc2)n1 (configuration not stated)	none
COc1ccc(N(C)S(=O)(=O)c2ccc3c(c2)CCN3C(=O)C2CC2)c(OC)c1	KB-V1 cytotox inconclusive, KB-3-1 cytotox inconclusive, DT40 TDP1 CPT 16µM, DT40 TDP1 no CPT 18µM
CCc1ccc(NC(=O)CSc2nc3ccccc3nc2N2CCCCC2)cc1	KB-V1 cytotox inconclusive, DT40 TDP1 CPT inconclusive, DT40 TDP1 no CPT 10µM
NS(=O)(=O)c1ccc(CNC(=O)c2cc(=O)c3cc(Cl)ccc3o2)cc1	none
